Structures can show the parent of a compound that is named as a salt. ± gives the standard deviation of the averaged measurements.
System: A549
Assay: relative viability (normalised to negative control = 1, bortezomib = 0) (fraction); higher = less cytotoxic
Settings: inflammatory serum-free RHB-A with cytokines + LPS, 5 d + 24 h CellTiter-Blue
[1] = compound 30 nM, GSK126 pretreatment: 5 uM GSK126
[2] = compound 30 nM, GSK126 pretreatment: none (vehicle)
[3] = compound 300 nM, GSK126 pretreatment: 5 uM GSK126
[4] = compound 300 nM, GSK126 pretreatment: none (vehicle)

SMILES	relative viability [1]	relative viability [2]	relative viability [3]	relative viability [4]
C[C@@H]1CCN(C(=O)CC#N)C[C@@H]1N(C)c1ncnc2[nH]ccc12	1.05 ± 0.18	0.99 ± 0.17	1.31 ± 0.067	1.28 ± 0.1
O=C1NC(=O)/C(=C/c2ccc3nccc(-c4ccncc4)c3c2)S1	0.83 ± 0.1	0.85 ± 0.088	0.747 ± 0.067	0.72 ± 0.029
CC(=O)O[C@]1(C(C)=O)CC[C@H]2[C@@H]3C=C(C)C4=CC(=O)CC[C@]4(C)[C@H]3CC[C@@]21C [Megestrol acetate]	1.35 ± 0.04	1.21 ± 0.14	1.48 ± 0.078	1.55 ± 0.085
CN(C)C/C=C/C(=O)Nc1cc2c(Nc3ccc(F)c(Cl)c3)ncnc2cc1O[C@H]1CCOC1 [BIBW2992; BIBW2992(Tovok)]	0.389 ± 0.018	0.374 ± 0.028	0.281 ± 0.036	0.328 ± 0.052
NC(=O)NO [Hydroxyurea]	0.998 ± 0.13	1.05 ± 0.1	1.09 ± 0.071	1.06 ± 0.05
CO[C@H]1C(=O)[C@]2(C)[C@@H](OC)C[C@H]3OC[C@@]3(OC(C)=O)[C@H]2[C@H](OC(=O)c2ccccc2)[C@]2(O)C[C@H](OC(=O)[C@H](O)[C@@H](NC(=O)OC(C)(C)C)c3ccccc3)C(C)=C1C2(C)C [Cabazitaxel]	0.487 ± 0.065	0.349 ± 0.054	0.541 ± 0.061	0.421 ± 0.077
Cc1cc(Nc2cc(CN3CCOCC3)c3nc(C)c(Cc4ccc(Cl)cc4F)n3n2)n[nH]1	0.974 ± 0.13	0.988 ± 0.062	1.24 ± 0.078	1.23 ± 0.03
COC(=O)Nc1ccc(-c2nc(N3CCOCC3)c3cnn(C4CCN(Cc5cccnc5)CC4)c3n2)cc1	0.851 ± 0.12	0.869 ± 0.13	0.847 ± 0.061	0.832 ± 0.097
CN(C)Cc1cccc(N=C(c2ccccc2)c2c(O)[nH]c3cc(C(=O)N(C)C)ccc23)c1	0.839 ± 0.14	0.864 ± 0.16	0.954 ± 0.16	1.04 ± 0.16
CCc1c2c(nc3ccc(OC(=O)N4CCC(N5CCCCC5)CC4)cc13)-c1cc3c(c(=O)n1C2)COC(=O)[C@]3(O)CC [Irinotecan HCl; Irinotecan hydrochloride]	0.898 ± 0.038	0.895 ± 0.018	0.931 ± 0.037	0.917 ± 0.031
C#Cc1cccc(Nc2ncnc3cc(OCCOC)c(OCCO)cc23)c1 [OSI-420 (Desmethyl Erlotinib)]	0.944 ± 0.086	0.91 ± 0.05	0.477 ± 0.047	0.505 ± 0.019
C[C@@H]1CN(CC(=O)Nc2ccc3c(c2)Cc2cccc(-c4cc(=O)cc(N5CCOCC5)o4)c2S3)C[C@H](C)O1	0.816 ± 0.029	0.857 ± 0.089	0.907 ± 0.043	0.943 ± 0.024
CN(C)c1nc(N(C)C)nc(N(C)C)n1 [Altretamine]	0.861 ± 0.011	0.87 ± 0.045	0.931 ± 0.02	0.887 ± 0.095
CO[C@@]12[C@H](COC(N)=O)C3=C(C(=O)C(C)=C(N)C3=O)N1C[C@@H]1N[C@@H]12 [Mitomycin; Mitomycin C]	0.827 ± 0.16	0.845 ± 0.092	0.58 ± 0.1	0.47 ± 0.05
Cn1cnc2c(F)c(Nc3ccc(Br)cc3Cl)c(C(=O)NOCCO)cc21 [AZD6244(Selumetinib)]	0.401 ± 0.0087	0.592 ± 0.045	0.203 ± 0.028	0.34 ± 0.022
CO[C@H]1C[C@@H]2CC[C@@H](C)[C@@](O)(O2)C(=O)C(=O)N2CCCC[C@H]2C(=O)O[C@H]([C@H](C)C[C@@H]2CC[C@@H](O)[C@H](OC)C2)CC(=O)[C@H](C)/C=C(\C)[C@@H](O)[C@@H](OC)C(=O)[C@H](C)C[C@H](C)/C=C/C=C/C=C/1C [Sirolimus; RAPAMYCIN; Rapamycin(Sirolimus); Rapamycin]	0.576 ± 0.08	0.588 ± 0.064	0.552 ± 0.066	0.558 ± 0.07
Cc1ccc(S(=O)(=O)Nc2nc3ccccc3nc2Nc2ccc3nsnc3c2)cc1	0.8 ± 0.092	0.774 ± 0.06	0.748 ± 0.14	0.842 ± 0.06
Oc1ncnc2[nH]ncc12 [Allopurinol]	0.988 ± 0.076	0.996 ± 0.03	0.952 ± 0.11	0.974 ± 0.066
CC(C)Cn1cnc2c(N)nc3ccccc3c21 [Imiquimod]	0.8017 ± 0.004	0.794 ± 0.058	0.863 ± 0.059	0.911 ± 0.019
COc1ccc(-c2ccc3c(N4CCOC[C@@H]4C)nc(N4CCOC[C@@H]4C)nc3n2)cc1CO	0.392 ± 0.011	0.396 ± 0.016	0.191 ± 0.054	0.197 ± 0.015
CO[C@H]1C[C@@H]2CC[C@@H](C)[C@@](O)(O2)C(=O)C(=O)N2CCCC[C@H]2C(=O)O[C@H]([C@H](C)C[C@@H]2CC[C@@H](OP(C)(C)=O)[C@H](OC)C2)CC(=O)[C@H](C)/C=C(\C)[C@@H](O)[C@@H](OC)C(=O)[C@H](C)C[C@H](C)/C=C/C=C/C=C/1C [Deforolimus(MK-8669)]	0.574 ± 0.039	0.591 ± 0.02	0.548 ± 0.03	0.523 ± 0.041
O=C1c2c(O)ccc(O)c2C(=O)c2c(NCCNCCO)ccc(NCCNCCO)c21 [Mitoxantrone; Mitoxantrone dihydrochloride]	0.483 ± 0.02	0.376 ± 0.022	0.148 ± 0.013	0.137 ± 0.008

From the supplement of paper PMC6279402
